# About 410 targets per protein were measured; listed, in parts, are those with the strongest signals and a random draw of the rest.
# B1: Arath Fbox LD (Arabidopsis thaliana) (protein)
# chain: EFSVWLEKASGKRCLMLSAMNLSIIWGDNPQYWQWIPIPESRFEKVAKLRDVCWFEIRGRTNTRVLSPRTRYSAYIVFKGVDKCYGFQNVAIEAAVGVVGQEPSRRLICFSEAIRRGRRNVVKPKQREDGWMEIELGEFFNDGGIMDNDEIEMSALETKQLNRKCGLIIQGIEIRPAKILAAASFLEQKLISEEDLNSAVDHHHHHH
# What was measured:
# Experiment in all cases: glycan array binding signal (z-score within array); higher = stronger binding
# Details in all cases: glycan notation: IUPAC condensed, linker removed
# [1] = target: GlcNAc(a1-4)Gal(b1-4)GalNAc
# Summary of the method: (§1)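 From the Consortium for Functional Glycomics database, 3228 arrays were curated, keeping only those whose protein sequence was available. Binding is given as a within-array Z-score averaged across arrays sharing a protein sequence and across linkers. Negative Z-scores can be read as non-binding.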
# [2] = target: GlcNAc(b1-3)Gal(b1-4)GlcNAc(b1-3)Gal(b1-4)GlcNAc(b1-2)[GlcNAc(b1-3)Gal(b1-4)GlcNAc(b1-3)Gal(b1-4)GlcNAc(b1-6)]Man(a1-6)[GlcNAc(b1-3)Gal(b1-4)GlcNAc(b1-3)Gal(b1-4)GlcNAc(b1-2)Man(a1-3)]Man(b1-4)GlcNAc(b1-4)[Fuc(a1-6)]GlcNAc
# Summary of the method: as §1
# [3] = target: Man(a1-2)Man(a1-2)Man(a1-3)Man
# Summary of the method: as §1
# [4] = target: Man(a1-2)Man(a1-3)[Man(a1-6)]Man(a1-6)[Man(a1-2)Man(a1-3)]Man(b1-4)GlcNAc(b1-4)GlcNAc
# Summary of the method: as §1
# Man(a1-6)Man = target: Man(a1-6)Man
# Summary of the method: as §1
# [5] = target: Neu5Ac(a2-3)Gal(b1-3)GlcNAc(b1-2)Man
# Summary of the method: as §1
# [6] = target: Neu5Ac(a2-3)Gal(b1-3)GlcNAc(b1-2)Man(a1-3)[GlcNAc(b1-4)][Neu5Ac(a2-3)Gal(b1-3)GlcNAc(b1-2)Man(a1-6)]Man(b1-4)GlcNAc(b1-4)GlcNAc
# Summary of the method: as §1
# [7] = target: Neu5Ac(a2-3)Gal(b1-3)GlcNAc(b1-6)GalNAc
# Summary of the method: as §1
# [8] = target: Neu5Ac(a2-3)Gal(b1-3)GlcNAc6S
# Summary of the method: as §1
# [9] = target: Neu5Ac(a2-3)Gal(b1-3)[Neu5Ac(a2-6)]GalNAc
# Summary of the method: as §1
# [10] = target: Neu5Ac(a2-3)Gal(b1-3)[Neu5Ac(a2-6)]GlcNAc(b1-3)[Fuc(a1-3)[Gal(b1-4)]GlcNAc(b1-6)]Gal(b1-4)Glc
# Summary of the method: as §1
# Neu5Ac(a2-3)Gal(b1-4)Glc = target: Neu5Ac(a2-3)Gal(b1-4)Glc
# Summary of the method: as §1
# [11] = target: Neu5Ac(a2-3)Gal(b1-4)GlcNAc(b1-2)[Neu5Ac(a2-3)Gal(b1-4)GlcNAc(b1-6)]Man(a1-6)[Neu5Ac(a2-3)Gal(b1-4)GlcNAc(b1-2)Man(a1-3)][GlcNAc(b1-4)]Man(b1-4)GlcNAc(b1-4)GlcNAc
# Summary of the method: as §1
# [12] = target: Neu5Ac(a2-3)Gal(b1-4)GlcNAc(b1-3)Gal(b1-4)GlcNAc
# Summary of the method: as §1
# [13] = target: Neu5Ac(a2-3)Gal(b1-4)GlcNAc(b1-3)[Neu5Ac(a2-3)Gal(b1-4)GlcNAc(b1-6)]GalNAc
# Summary of the method: as §1
# [14] = target: Neu5Ac(a2-3)Gal(b1-4)GlcNAc(b1-6)[Gal(b1-3)]GalNAc
# Summary of the method: as §1
# Neu5Ac(a2-6)Gal = target: Neu5Ac(a2-6)Gal
# Summary of the method: as §1
# Neu5Ac(a2-6)Gal(b1-4)Glc = target: Neu5Ac(a2-6)Gal(b1-4)Glc
# Summary of the method: as §1
# [15] = target: Neu5Ac(a2-6)Gal(b1-4)GlcNAc
# Summary of the method: as §1
# [16] = target: Neu5Ac(a2-6)Gal(b1-4)GlcNAc(b1-2)[Neu5Ac(a2-6)Gal(b1-4)GlcNAc(b1-6)]Man(a1-6)[Neu5Ac(a2-6)Gal(b1-4)GlcNAc(b1-2)Man(a1-3)][GlcNAc(b1-4)]Man(b1-4)GlcNAc(b1-4)GlcNAc
# Summary of the method: as §1
# [17] = target: Neu5Ac(a2-6)Gal(b1-4)GlcNAc(b1-3)GalNAc
# Summary of the method: as §1
# [18] = target: Neu5Ac(a2-6)GalNAc(b1-4)GlcNAc
# Summary of the method: as §1
# [19] = target: Neu5Ac(a2-8)Neu5Ac(a2-3)Gal(b1-4)Glc
# Summary of the method: as §1
# [20] = target: Neu5Ac(a2-8)Neu5Ac(a2-3)Gal(b1-4)GlcNAc
# Summary of the method: as §1
# [21] = target: Neu5Ac(a2-8)Neu5Ac(a2-8)Neu5Ac(a2-8)Neu5Ac(a2-3)[GalNAc(b1-4)]Gal(b1-4)Glc
# Summary of the method: as §1
# [22] = target: Neu5Ac9Ac(a2-3)Gal(b1-3)GlcNAc
# Summary of the method: as §1
# [23] = target: Neu5Gc(a2-3)Gal(b1-3)[Fuc(a1-4)]GlcNAc
# Summary of the method: as §1
# [24] = target: Neu5Gc(a2-3)Gal(b1-4)GlcNAc(b1-3)Gal(b1-4)GlcNAc(b1-2)Man(a1-3)[Neu5Gc(a2-3)Gal(b1-4)GlcNAc(b1-3)Gal(b1-4)GlcNAc(b1-2)Man(a1-6)]Man(b1-4)GlcNAc(b1-4)GlcNAc
# Summary of the method: as §1
# Neu5Gc(a2-6)GalNAc = target: Neu5Gc(a2-6)GalNAc
# Summary of the method: as §1
# [25] = target: Neu5Gc(a2-8)Neu5Gc(a2-3)Gal(b1-4)GlcNAc(b1-3)Gal(b1-4)GlcNAc
# Summary of the method: as §1
binder,measurement,setting,value
B1,glycan array binding signal (z-score),[1],0.26
same,glycan array binding signal (z-score),[2],0.126
same,glycan array binding signal (z-score),[3],-0.56
same,glycan array binding signal (z-score),[4],-0.337
same,glycan array binding signal (z-score),Man(a1-6)Man,2.7
same,glycan array binding signal (z-score),[5],2.03
same,glycan array binding signal (z-score),[6],-0.462
same,glycan array binding signal (z-score),[7],-0.64
same,glycan array binding signal (z-score),[8],-0.302
same,glycan array binding signal (z-score),[9],-0.264
same,glycan array binding signal (z-score),[10],-0.662
same,glycan array binding signal (z-score),Neu5Ac(a2-3)Gal(b1-4)Glc,-0.473
same,glycan array binding signal (z-score),[11],-0.407
same,glycan array binding signal (z-score),[12],-0.587
same,glycan array binding signal (z-score),[13],-0.595
same,glycan array binding signal (z-score),[14],-0.599
same,glycan array binding signal (z-score),Neu5Ac(a2-6)Gal,2.83
same,glycan array binding signal (z-score),Neu5Ac(a2-6)Gal(b1-4)Glc,0.791
same,glycan array binding signal (z-score),[15],-0.052
same,glycan array binding signal (z-score),[16],0.015
same,glycan array binding signal (z-score),[17],-0.324
same,glycan array binding signal (z-score),[18],-0.53
same,glycan array binding signal (z-score),[19],-0.516
same,glycan array binding signal (z-score),[20],-0.254
same,glycan array binding signal (z-score),[21],0.508
same,glycan array binding signal (z-score),[22],3.71
same,glycan array binding signal (z-score),[23],-0.502
same,glycan array binding signal (z-score),[24],-0.554
same,glycan array binding signal (z-score),Neu5Gc(a2-6)GalNAc,-0.28
same,glycan array binding signal (z-score),[25],-0.404

# — the supplement of paper PMC8728848
